From the supplement of paper PMC11417369
The full ranking holds about 25,000 sequences; the median of “ln(normalized median fluorescence intensity)” is about 9.3, and the highest 2% start at about 10. Many of the other results were omitted from the sample, so the highest values are more common in it than they were.

Test system: PF3D7_0420300 AP2 domain 1 (GST-tagged)
Assay: gcPBM binding intensity (ln(normalized median fluorescence intensity)); higher = stronger DNA binding
Method in brief: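 Using an Agilent 4 × 180k array, primer-extended double-stranded 36-bp intergenic genomic probes and negative controls were exposed for 1 h to GST-fused P. falciparum DNA-binding domains expressed in E. coli. Binding was carried out in 1× PBS with 1% milk, 0.2 mg/ml BSA, 0.5% salmon testes DNA and 0.03% Triton X-100, and protein was detected with Alexa488 anti-GST antibody and a 488 nm scan. Binding intensity is the highest Masliner-normalised natural-log median intensity across replicate spots of either probe orientation.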

Row | Sequence | gcPBM binding intensity (ln)
1 | TAAAACAATACTTTGTGCTTCTCTGGTTTTTTTTTT [GTGCAC_negctrl_site284] | 9.26
2 | TATGTACAAATATGTACACACACACCGATATATATA [CACACA_site4487] | 9.96
3 | TTAAACATATATTAAGCACACACAAACAAAAAAACA [CACACA_site8816] | 9.9
4 | AAAAAAAAAAAACACACACACACACCCATATATAAA [CACACA_site1170] | 10.2
5 | TTCTTCAAGGAAAACACATGCGCATTTTCACCAATT [TGCATGCA_site11] | 9.15
6 | CGTGGGAGCAGACACACACACACACCCATATATATA [CACACA_site334] | 10.1
7 | ATAATATATATTAATACACACACACCGATATATATA [CACACA_site9261] | 10.1
8 | GCTTATAAAGGCAGAAGTACTGTATTCCTATATATA [XGTACX_site8865] | 9.22
9 | ACAGAAAAAAAACACACACACATAATATACATACAT [CACACA_site1932] | 10.2
10 | CATATACGCAAACACACACACATATATATATATATA [CACACA_site501] | 10
11 | TATAAGCTTTCAATGTGTACATATTATTTTATTATT [XGTACX_site3988] | 9.44
12 | AATACATACACAAATACACACACAAATACATACACA [CACACA_site8134] | 10.1
13 | AAATAAAATAAAATAAAATAAAATTCTTTGATACCT [TGCATGCA_negctrl_site604] | 9.16
14 | CTTTTTAATAAATATACACACACAAAAAAAAAAAAA [CACACA_site9316] | 9.73
15 | GACAATTATATGTAGGTGCATATACAAATTTTTTAA | 9.11
16 | GGGAGAAATTTATACATACACACATATATATATTAT [CACACA_site4039] | 9.62
17 | TATAAAATACTGTATCGATGGGGGAGGGCGCAGGGG [TGCATGCA_negctrl_site250] | 11
18 | ATAATATATATATTTTGTACACATGAAAAGGAGGAT [XGTACX_site5034] | 9.52
19 | CACAAAAAAAATTATACACACACACCCATATATATA [CACACA_site8255] | 9.99
20 | ATTATGCACCAACACACACACACACTCCTAAAAAAT [CACACA_site8822] | 10.3
21 | AAAAAAAAAAAACACACACACACACCGATACATACA [CACACA_site8849] | 10.3
22 | TATAAACACCCATATAAACACACATATAAACCAACA [CACACA_site8790] | 9.79
23 | AAGGATCACGCACAAACACACATATTTATATTTATA [CACACA_site6405] | 9.47
24 | AATAAATATAAATACACACCCATATAAATATAAATA [CACACA_site7264] | 9.85
25 | TATACAATCTATATAACACACATATTTATATAAAAT [CACACA_site1797] | 9.46

Row | Sequence | gcPBM binding intensity (ln)
26 | ATTCATTCATATGTTACACACACACCCACCCATAAA [CACACA_site9066] | 10.2
27 | AAATAGAAAAAATATACACACACTTATTAAATAAAA [CACACA_site3313] | 9.86
28 | CCTAAATAAATGGACACACACATATATATATATATA [CACACA_site1439] | 9.49
29 | TACATATATATAAATACACACACACCCACCTTATAA [CACACA_site9346] | 10.1
30 | AAGAATTATATTAATAGTACATATATATTAATTTAT [XGTACX_site5713] | 9.08
31 | AACATACATAGACACACACACACACGCACACGCACA [CACACA_site6373] | 10.3
32 | AAATAAAGGAAATAAAAAGAAACCAATTTCGAATAT [CACACA_negctrl_site953] | 9.57
33 | AACTATAAAAATTTTACACACTGTTTTTAAATAATG [CACACA_site5928] | 9.4
34 | TCATTTCACAAACACACACACACAATATATTTCCTT [CACACA_site3905] | 10.1
35 | ATTATTACTATATGTGTACACATCAACTGGTTTGAT [CACACA_site5563] | 9.39
36 | TATGCAAGGAACCACACACACACACCGAAATGTATA [CACACA_site4573] | 10.1
37 | TATACATACATACATACACACACACCGATATATATA [CACACA_site7896] | 10.1
38 | AATACATACAGACACACACACACATATATATATATA [CACACA_site3558] | 10.1
39 | AAAAAAAACACGCGCACACACACACCCACAGACACA [CACACA_site5253] | 9.92
40 | CGCACAGACGGACACACACACACATATATATATATA [CACACA_site5249] | 10.1
41 | AAAAAAAAAAGACACACACACAAAATAAACAAACAA [CACACA_site7308] | 10.3
42 | GAATATTAAACAAACACACACACATATATATATATA [CACACA_site3382] | 9.78
43 | TAAAATATGGAAATCACACATTTATTAAAATATATA [CACACA_site4623] | 9.13
44 | TGAAAAGATAAAAAAAGTACACACACACATATATAT [XGTACX_site6504] | 10.2
45 | AAAAAGGATAAACACACACACACACCGATATATATA [CACACA_site8206] | 10.2
46 | TCTTAAAAAATAGGGACACGTAAATATAATATATAA [CACACA_negctrl_site554] | 9.4
47 | GGCATACACGAACACACACACACACGCACATATATA [CACACA_site6426] | 10.3
48 | TAAATATCAAGACACACACACAAAAGTGAATAAATA [CACACA_site7723] | 9.9
49 | CATATTTGGAAACACACACACATATTTATATATATA [CACACA_site3569] | 9.95
50 | TATATATATATTTATACACACACATATATTTATATA [CACACA_site8054] | 9.59

Row | Sequence | gcPBM binding intensity (ln)
51 | TTTGAAGGAAGGGGGGGAGGGGCCATAACAAAGGAA [GTGCAC_negctrl_site408] | 10.4
52 | TAGATATATAGACACACACACATTAATACCTATATT [CACACA_site7605] | 10.1
53 | CTATACAATAAAAATTGTACATACATATATGTTATA [XGTACX_site5309] | 9.17
54 | AAAAACTAACTGTATTGTACTCTCTTATAAATTCAC [XGTACX_site8967] | 9.15
55 | CTATAAATGAATGTTTGTACTTAATAATAAAAGAAA [XGTACX_site3170] | 9.06
56 | AAAAAAAAAAAACACACACACACAAATATATAAAAA [CACACA_site1171] | 10.1
57 | TTTTTTTTTCAAGAGGTGCGTGTATTTTAACAAAAA | 9.03
58 | AAAATTCATAAATACACACACGCACATATATATATA [CACACA_site4227] | 9.88
59 | GTTAATCACCATGTGGTGCATATAAGGGCATATTAT [GTGCAC_site9748] | 9.22
60 | TACCCACTAAAATACACACACACACCCACATATATA [CACACA_site6141] | 10.2
61 | GACATTGATACCAGTAGTACCTATAGATGTTTGTTT [XGTACX_site5736] | 9.55
62 | TGGTAATACCCATACACACACACATACCCATATATA [CACACA_site5509] | 10.1
63 | CTATATCATTTTCTAGCACACACATTGTTATTACCT [CACACA_site8204] | 9.84
64 | TATTAAACGAAACACACACACACACCCATATATAAA [CACACA_site759] | 10.2
65 | TATATATTGCCCTTCACACACACACCGATATATATA [CACACA_site5390] | 10.2
66 | AAACATATAAACATATGTACATATAAACATATATAC [XGTACX_site5026] | 9.42
67 | TTAATTAAATATTATACACACAAAAAAATAATTTTA [CACACA_site96] | 9.27
68 | TTCATTAAAACGAATACACACATAAATATATAAAAG [CACACA_site4824] | 9.62
69 | AAATATATTATAAATTGTACGTTTATATATATTATT [XGTACX_site5110] | 9.35
70 | AGGAGACTTAAAAAAAGTACAAAAAAAAAAAAAAGC [XGTACX_site1576] | 9.65
71 | TATAAGAATAAAAAGGGTACATAAAATAATAATATA [XGTACX_site2355] | 9.55
72 | AAAAAAAATTTTAATTGTACAAAAAAAAAAAATATA [XGTACX_site2259] | 8.91
73 | CACCCACACCAACACACACACATATATAATATATAT [CACACA_site595] | 10.1
74 | TAATATTTTATTTTTGTTGTGGATCCAAAAAAAAAA [CACACA_negctrl_site846] | 8.76
75 | TTATTTAGTATATTATGTACATACAATGCCTGGGAA [XGTACX_site4578] | 9.21

Row | Sequence | gcPBM binding intensity (ln)
76 | AACTTTGGCAAACACACACACACACCCACACCCACA [CACACA_site588] | 10.3
77 | AAAAAAAAAAAACATACACACATACATACATATATA [CACACA_site8222] | 9.82
78 | TAAACAGACATATAAACACACATATAAACAGACATA [CACACA_site7214] | 9.91
79 | ATAATGAAAACAAGCACACATACATAAAATAAAATA [CACACA_site3257] | 9.86
80 | AACACAGATAAATTAACACACACACCCATATATATA [CACACA_site9310] | 10.1
81 | TTATTATTAAGACACACACACAAAAAAAAAAAAAAA [CACACA_site6805] | 9.73
82 | AACATATACACGAACACACACACATATAAATAAATA [CACACA_site6380] | 9.96
83 | AGGCTCATTTTTTTTAGTACATCAAAAAAAAAAAAA [TGCATGCA_negctrl_site591] | 8.7
84 | GAAATGGGTAAACATACACACACACCGATATATATA [CACACA_site8610] | 9.93
85 | ATACAACAGATATATACACACATATAACAATAATAA [CACACA_site7560] | 9.93
86 | GTAATAAGAATTATAGTGCAATGTAATACATTTATA | 9.23
87 | GGGGGGAGGGTGAATACACACGTAATAATCATAAAC [CACACA_site8502] | 10.3
88 | TACAAACAGACATATACACACAAAAAAAAAATAAAA [CACACA_site2562] | 9.91
89 | TAACACATAAATAAATATATACATATATATAAAATA [CACACA_negctrl_site375] | 9.36
90 | CCAACATGCCCACGCACACACAAAAAAAGCATGCAT [CACACA_site4217] | 9.58
91 | ATTATGAAATATCGTGCACACACGAATAATATAAGA [CACACA_site1294] | 9.42
92 | TATATTTAATTATTATGTACTTATAATTTTTGAAAG [XGTACX_site8548] | 8.95
93 | TACATAAATACATACATACACACATATATATATATA [CACACA_site2105] | 9.56
94 | TAAGGATAAATAAAATGAAATGAAATAAATAAATGA [XGTACX_negctrl_site539] | 9.24
95 | AAGAGAAAAATATATACACACACATAAATATATACA [CACACA_site8573] | 9.96
96 | AGATTTAAATATCATACACACTTTATATATAATACA [CACACA_site4688] | 9.35
97 | TATGTTAAAAAAAAAAAAAAGAAAAAAATAAAAGGA [CACACA_negctrl_site119] | 9.44
